The campaign covered roughly 2,100 compounds. About 770 (37%) were called active.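 How the source made its calls: active means by-eye trace score of 1 for enhancers or -1 for inhibitors, so actives lie on both sides (some results past the limit were not filed as active); inactive means score 0, or 3 fluorescent, or 4 baseline rise.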 The list shows a part of the results.
What follows are molecules tested against G protein-activated inward rectifier potassium channel 2 (Homo sapiens) + G protein-activated inward rectifier potassium channel 1 (Homo sapiens) (UniProt P48051+P48549) (assay: GIRK1/2 thallium flux modulators, retest, confirmation, cell-based, HEK293 rmGlu8/hGIRK1/2, FluoZin-2 (AID 623911)). Conditions: HEK293 rmGlu8/hGIRK1/2, thallium flux FluoZin-2; actives lie on both sides; glutamate co-added at its EC20 level.
G protein-activated inward rectifier potassium channel 2 (Homo sapiens) + G protein-activated inward rectifier potassium channel 1 (Homo sapiens), sequence (P48051 whole entry, looked up): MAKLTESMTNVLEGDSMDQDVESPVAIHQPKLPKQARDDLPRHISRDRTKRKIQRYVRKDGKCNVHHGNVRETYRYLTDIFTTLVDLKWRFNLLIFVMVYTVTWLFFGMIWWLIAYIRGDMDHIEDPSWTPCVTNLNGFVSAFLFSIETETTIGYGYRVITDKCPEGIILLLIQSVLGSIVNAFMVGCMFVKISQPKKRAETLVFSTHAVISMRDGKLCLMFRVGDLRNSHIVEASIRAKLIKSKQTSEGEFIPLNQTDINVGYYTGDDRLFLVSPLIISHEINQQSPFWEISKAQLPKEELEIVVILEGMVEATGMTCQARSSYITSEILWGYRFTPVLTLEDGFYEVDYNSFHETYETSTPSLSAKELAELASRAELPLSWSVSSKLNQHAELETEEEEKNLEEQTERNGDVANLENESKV
G protein-activated inward rectifier potassium channel 2 (Homo sapiens) + G protein-activated inward rectifier potassium channel 1 (Homo sapiens), sequence (P48549 whole entry, looked up): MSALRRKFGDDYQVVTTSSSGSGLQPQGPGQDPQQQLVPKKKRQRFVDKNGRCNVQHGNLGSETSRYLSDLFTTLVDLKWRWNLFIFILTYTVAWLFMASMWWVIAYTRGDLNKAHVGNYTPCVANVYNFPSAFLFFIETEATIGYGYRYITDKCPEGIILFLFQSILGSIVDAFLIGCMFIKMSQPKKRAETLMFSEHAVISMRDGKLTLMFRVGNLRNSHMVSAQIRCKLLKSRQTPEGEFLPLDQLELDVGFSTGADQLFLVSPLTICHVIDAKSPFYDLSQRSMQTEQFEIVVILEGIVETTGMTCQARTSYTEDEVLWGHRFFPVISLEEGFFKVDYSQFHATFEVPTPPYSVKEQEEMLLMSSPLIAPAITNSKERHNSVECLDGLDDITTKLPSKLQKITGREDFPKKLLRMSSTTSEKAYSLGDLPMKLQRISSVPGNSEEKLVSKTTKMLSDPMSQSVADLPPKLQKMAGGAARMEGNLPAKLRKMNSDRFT

Manual score, active:
O=C(NC(=S)N1CCN(Cc2ccccc2)CC1)c1ccccc1 1
COc1ccc(Cn2c(=S)[nH]c3ccsc3c2=O)cc1 1
COC(=O)c1cc(CSc2nc3ccc(C)cc3[nH]2)oc1C -1
CCc1ccc(C(=O)OCC(=O)Nc2cccc(S(=O)(=O)NC3=NCCCCC3)c2)cc1 1
CCc1ccc(Nc2nc3ccccc3c(=O)s2)cc1 1
O=C(Nc1ccc(SC(F)F)cc1)C12CCC(CC1)C2 1
COc1ccc(NC(=O)C(=O)NNC(=O)c2cccs2)cc1 1
CCCCc1ccc(NC(=S)Nc2cccnc2)cc1 1
CCN(CC)C(=S)NC(=O)c1ccc(Cl)cc1Cl 1
O=C(NC(=S)N(CCc1ccccc1)CCc1ccccc1)c1ccco1 1
COc1ccc(C(=O)C2C(c3ccc(-c4ccccc4[N+](=O)[O-])o3)NC(=O)NC2(O)C(F)(F)F)cc1 (stereo unspecified) -1
Oc1[nH]c2c(Cl)cc(Cl)cc2c1N=NC(=S)NCC1CCCO1 (stereo unspecified) 1
COC(=O)C(C)N(C(=O)c1cccc(Cl)c1)c1c(C)cccc1C (stereo unspecified) -1
O=C(Cc1csc(Nc2nc(=S)[nH]c3ccccc23)n1)NCc1cccc(Cl)c1 1
S=C(NCc1ccco1)Nc1ccc(Cl)c(Cl)c1 1
O=C(NC(=S)Nc1ccccc1N1CCOCC1)c1ccco1 1
CCCCn1c(=S)[nH]c2c(oc3ccc(Cl)cc32)c1=O 1
COc1ccc(-c2nnc(CSc3nc4ccccc4c(=O)n3C)o2)cc1OC -1
CC1Cc2ccccc2N1C(=S)NC(=O)c1ccc(Cl)cc1Cl (stereo unspecified) 1
O=C(c1csc2c1CCCC2)N1CCN(c2ccc(F)cc2)CC1 -1
CC1CCCCN1Cc1nc2c(c(=O)n(C)c(=O)n2C)n1CCc1ccccc1 (stereo unspecified) -1
O=C(Nc1nnc(-c2ccccc2Cl)o1)c1nc2ccccc2s1 1
S=c1nc[nH]c2c1sc1nc(-c3ccccc3)c3c(c12)CCCC3 1
O=C(Nc1ncc(Br)s1)C(Cc1ccccc1)n1cccc1 (stereo unspecified) 1
S=C(Nc1ccc(Oc2ccccc2)cc1)NC1CCCC1 1
COC(=O)c1c(NS(=O)(=O)c2cccs2)sc2c1CCCC2 1
Cc1ccc(-n2nc(-c3cccs3)cc2C(=O)NCC2CCCO2)c(C)c1 (stereo unspecified) -1
Cc1ccc(C)c(C(=O)c2c(C)nc3sccn23)c1 -1
O=C(NC(NC(=S)Nc1ccc(Cl)cc1Cl)C(Cl)(Cl)Cl)c1cccc([N+](=O)[O-])c1 (stereo unspecified) 1
CCCn1c(=O)c2ccccc2n2c(SCCOc3ccccc3F)nnc12 -1
CCOc1ccc2nc(/N=C/c3c(C)[nH]n(-c4ccc(C)cc4)c3=O)sc2c1 1
COc1ccccc1C(c1nnnn1CCc1ccccc1)N1CCCCCC1 (stereo unspecified) -1
Cc1ccccc1NC(=S)NNC(=O)c1csc2c1CCC(C)C2 (stereo unspecified) 1
Cc1ccc(N=C2CCCN2Cc2ccccc2)c(C#N)c1 -1
c1csc(CCNc2ncnc3sc4c(c23)CCC4)c1 -1
Fc1ccccc1NC(=S)NN(Cc1ccccc1)c1ccccc1 -1
CCCCCCCCCn1c2c(c(=N)c3c1CCC3)CCC2 -1

Manual score, inactive:
CC(/C=N/n1c(C2CCCCC2)n[nH]c1=S)=C\c1ccccc1 0
CCc1ccc(C2=NN(c3ccc(S(N)(=O)=O)cc3)C(c3ccc(F)cc3)C2)cc1 (stereo unspecified) 0
COc1ccc(C(=O)NC(=S)NC(C)C)cc1Br 0.5
CN1C(=O)C2(C(C#N)=C(N)N(c3cc(Cl)cc(Cl)c3)C3=C2C(=O)CCC3)c2ccccc21 (stereo unspecified) 0
CCN(CC)CCn1c(NC(=O)c2ccc(Cl)cc2)nc2ccccc21 0
CN(Cc1ccccc1)C(=S)NC(=O)C1CCCCC1 0
COc1ccc(OC)c(S(=O)(=O)N(C)CC(=O)N2CCN(c3ccccc3F)CC2)c1 0
CCc1c(O)nc(SCC(=O)Nc2ccc(OC)cc2)n(C2CCCCC2)c1=O 0
CCCCn1c(NC(=S)Nc2ccccc2)nc2ccccc21 0
COC(=O)c1nc(NC(C)=O)n[nH]1 0
CCC1(C)Cc2c(sc3c2c(=O)n(C)c2nnc(SCc4ccc5c(c4)OCO5)n32)CO1 (stereo unspecified) 0
CC(C)(C)c1nn(-c2ccccc2)c2[nH]c(=O)c(CNCc3ccc4c(c3)OCO4)cc12 0
CCOC(=O)CSc1nnc(-c2ccccc2OC)o1 -0.5
COC(=O)c1ccc2c(=O)n(C3CCCCC3)c(SCC#N)nc2c1 0
CCN(CC)c1ccc2cc(-c3nnc(-c4ccccc4)o3)c(=O)oc2c1 3
O=c1[nH]c2ccc(Cl)cc2c(=O)n1Cc1ccco1 0
CCCc1nnc2n1N=C(c1ccc(OC)c(OC)c1)CS2 0
COC(=O)c1ccc(Cl)c(NC(=O)CN2CCN(C)CC2)c1 0
CC(C)(C)c1ccc(SCC(N)=O)cc1 0
CCCOC(=O)c1ccc(NC(=O)c2ccoc2C)cc1 0.5
CCCn1c(SCc2nc3sc(C)c(C)c3c(=O)[nH]2)nc2ccccc2c1=O 0
N#C/C(=C/c1ccc(N2CCOCC2)o1)c1nc2ccccc2[nH]1 3
CCOC(=O)N1CCC(NC(=O)c2cnn3c2NC(c2ccco2)CC3C(F)(F)F)CC1 (stereo unspecified) 0
COc1ccccc1NC(=O)COc1ccc(C(F)(F)F)cc1[N+](=O)[O-] 0
Cn1c(=O)cc(OCCCC(=O)NCc2ccc3c(c2)OCO3)c2ccccc21 0
Cc1sc2nc(C3CC3)nc(SCC(=O)N3CC(=O)Nc4ccccc43)c2c1C 0
CC(NC(=O)C1CC=CCC1C(=O)O)C1CC2CCC1C2 (stereo unspecified) 0
COc1ccccc1N=Cc1nc(-c2ccccc2)oc1OC(C)=O 0
CCCCn1c(O)c(N=Nc2ccccn2)c2ccccc21 0
O=C(N/N=C/c1ccc2cccc(OCc3ccccc3)c2n1)c1ccc(Br)cc1 0.5
COCCCNCCCOc1ccc(Cl)cc1Br 0
CC(C)(C)C(=O)/C=c1\[nH]c(=O)/c(=C\c2ccc(F)cc2)s1 0
CN1CCN(Cc2cccc(Oc3ccc(Cl)cc3)c2)CC1 0
CC(C)n1c(-c2ccc(C(C)(C)C)cc2)n[nH]c1=S 0
CC(C)CCn1c(SCC#N)nc2c(sc3ccccc32)c1=O 0
CCOC(=O)C1=C(C)N=C2SCCC(=O)N2C1c1sccc1C (stereo unspecified) 0
COc1ccc(C/C(C)=N/NC(=S)Nc2ccccc2)cc1 0
CCOC(=O)c1[nH]c(C)c(C(=O)NC2CCCCC2)c1C 0
O=S(=O)(Nc1ccc(S(=O)(=O)Nc2cccc3ccccc23)cc1)c1ccccc1 0
CCOc1cc(N2CCOCC2)c(OCC)cc1NC(=O)COC(=O)CCc1c[nH]c2ccccc12 0
C/C(=N\NC(=S)NCCc1ccccc1)c1ccc(C)cc1 0
CC(c1ccc(F)cc1)n1c(-c2ccc3ccccc3n2)n[nH]c1=S (stereo unspecified) 0.5
O=C(CN1C(=O)c2ccccc2C1=O)Nc1sc2c(c1C(=O)NCC1CCCO1)CCC2 (stereo unspecified) 0
CCC1CCCN1Cn1cnc2c([nH]c3ccc(OC)cc32)c1=O (stereo unspecified) 0
CC1=C(n2nnc3ccccc32)C(c2ccccc2)C(C#N)=C(N)O1 (stereo unspecified) 0
CCOc1ccc(-c2nc(-c3ccc(OC)c(OC)c3)no2)cc1OCC 0
CCNC(=O)NC(=O)COC(=O)CCCSc1nc2ccccc2[nH]1 0
CN(CCC#N)C(=O)CSc1ncnc2sc(-c3ccccc3)cc12 0
CCn1c(NC(=O)Nc2cccc(C)c2C)cc2sccc21 0
S=c1[nH]nc(COc2ccccc2)n1C1CCCCC1 0
O=C(NC(=S)Nc1ccccc1N1CCCCC1)c1ccco1 0
CN(C)CCNc1ncnc2c1cnn2-c1ccc(Cl)cc1 0
CCOc1cccc(C(=O)NC(=S)Nc2ccccc2)c1 0
Cc1cccc(NC(=S)NC(=O)c2cc(-c3ccccc3)nc3ccccc23)c1 0
C/C(CC(C)(C)C1CCCCC1)=N\NC(N)=S 0
COC(=O)c1ccc(CSc2nc3c(c(=O)n2-c2ccc(F)cc2)SCC3)o1 0
O=C(c1cc2nc(-c3ccccc3)cc(-c3ccccc3)n2n1)N1CCN(C(=O)c2ccco2)CC1 0
CCc1cc(C(N)=O)c(NC(=O)c2ccc(OC)cc2)s1 0
N/C(=N\OC(=O)Cc1ccccc1)c1ccc(Br)cc1 0
Cc1ccc(-n2[nH]c(C)c(C=Nc3cc(C)ccn3)c2=O)cc1 0
O=C(NC(=S)Nc1nc2ccccc2s1)c1cccs1 0.5
COc1ccc(CNc2nc(-c3cccnc3)nn2C(=O)c2ccco2)cc1 0
O=C(C1CCC(Cn2c(=S)[nH]c3ccccc3c2=O)CC1)N1CCN(c2ccccc2)CC1 (stereo unspecified) 0
Cc1ccc(C)c(NC(=S)N=Nc2c(O)n(C)c3ccc(S(=O)(=O)N4CCOCC4)cc23)c1 0
COc1ccc2cc(C(=O)Nc3ccccc3)sc(=O)c2c1OC 0
CCOC(=O)c1c(C)[nH]c(=S)c(C#N)c1-c1ccc(Cl)cc1 0
COc1ccccc1N(C)S(=O)(=O)c1ccc(C(=O)N(CC(N)=O)C(C)C)cc1 0
CC(/C=N/n1c(-c2ccccc2)n[nH]c1=S)=C\c1ccco1 0
COC(=O)C1=NN(c2ccccc2)C2C(=O)N(c3ccccc3OC)C(=O)C12 (stereo unspecified) 0
